Pf growth 48h: Primary qHTS for delayed death inhibitors of the malarial parasite plastid, 48 hour incubation. P. falciparum luciferase growth in erythrocytes, 48 h. Potency, µM (doses to about 28.7 µM), for inactives: at the top dose activity change, negative = inhibition, most hits filed as inhibitors. 5.9% of 310,000 active. AID 504832, 2011; further: potency means the concentration at half of the fitted maximal effect; on the % scale 0 is the no-effect control and ±100 the full control effect
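Luciferase-expressing P. falciparum in infected erythrocytes (2% hematocrit, 0.1% parasitemia final) in RPMI 1640/0.5% Albumax were exposed to compound for 48 hours at 37 C, 5% CO2; growth read as luminescence.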
FBPA Giardia inh: qHTS Assay for Inhibitors of Fructose-1,6-bisphosphate Aldolase from Giardia Lamblia; A8B2U2; purified Giardia FBPA; Potency, µM (series often up to 59.6 µM), without a hit: at the top dose activity, negative = inhibition, most hits filed as inhibitors; 0.71% of 290,000 active; further: potency means the concentration at half of the fitted maximal effect; on the % scale 0 is the no-effect control and ±100 the full control effect; nearly all actives have a fitted effect of over 55% in size
Target sequence (A8B2U2 whole entry, looked up): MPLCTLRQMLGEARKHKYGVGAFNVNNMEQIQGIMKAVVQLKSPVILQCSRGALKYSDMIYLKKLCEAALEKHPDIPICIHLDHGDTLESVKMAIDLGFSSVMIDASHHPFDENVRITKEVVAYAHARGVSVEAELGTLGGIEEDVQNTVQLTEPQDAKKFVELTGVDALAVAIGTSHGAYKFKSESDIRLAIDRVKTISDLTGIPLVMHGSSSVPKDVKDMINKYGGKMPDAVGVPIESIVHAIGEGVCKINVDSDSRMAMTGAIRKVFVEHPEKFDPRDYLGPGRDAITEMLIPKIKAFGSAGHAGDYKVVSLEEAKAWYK
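Giardia FBPA (40 nM reagent) was preincubated 10 min at RT with compound (up to 57.5 uM final), then substrate plus GAPDH/TPI/NAD/arsenate coupling system with diaphorase/resazurin was added; resorufin fluorescence (525/598 nm) was read after 20 min.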
NS1 function inh: qHTS Assay for Inhibitors of Influenza NS1 Protein Function; Potency, µM (titrated, usually from 46.1 µM), for the others: at the highest dose activity, positive = more growth; 0.4% of 270,000 active; AID 2326, 2010; calls by dose curve; further: potency means the concentration at half of the fitted maximal effect; actives are rising curves; nearly all actives have a fitted effect of over 50% in size
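Growth recovery, yeast-based: influenza A NS1 expressed in S. cerevisiae causes slow growth, and suppressors are detected by OD600. The parent strain without NS1 is used as positive control.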
Pf growth 96h: Primary qHTS for delayed death inhibitors of the malarial parasite plastid, 96 hour incubation; 6.9% of 320,000 active; P. falciparum luciferase reporter growth, 96 h; AID 504834, 2011; Potency, µM (highest dose often 28.7 µM), inactives show at the top dose activity change, negative = inhibition, hits mostly inhibitors; further: potency means the concentration at half of the fitted maximal effect; on the % scale 0 is the no-effect control and ±100 the full control effect
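Readout is luminescence from an integrated firefly luciferase in P. falciparum. Red cells, 2% hematocrit and 0.05% parasitemia final, were cultured with compound through two parasite generations (96 hours) at 37 C, 5% CO2.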
Shiga inhibitor: A qHTS for Small Molecule Inhibitors of Shiga Toxin; Vero cells, Shiga toxin protein synthesis inhibition reporter; inhibition, % at 38.7 µM; 9.2% of 290,000 active; AID 2315, 2010; in the data active means inhibition mostly above about 28%, no sharp cut-off; inactive means mostly below about 43%; further: 0% is about no effect
CHX counter: Cycloheximide Counterscreen for Small Molecule Inhibitors of Shiga Toxin; cell reporter, cycloheximide protein synthesis inhibition counterscreen; 12% of 300,000 active; max response, %; in the data active means max response mostly above about 13%, no sharp cut-off; inactive means mostly below about 14%; further: read at 38.3 µM for the half of the compounds with a filed dose; 0% is about no effect
* hit, by the source's call; i = inactive; ? = inconclusive; / = not tested or not shown; [ ] = another dose, or the depositor's remark. This is a sample that favours compounds with a hit; in the whole collection about 21% have one here. Unless noted, the call rests on the fitted dose curve; in most records, active means well fitted curve in the direction sought with a large enough effect; inconclusive means small, poorly fitted or top-dose-only effect, or another doubt; inactive means no such curve, though single readings can be large; an effect the other way counts as inactive or inconclusive.

SMILES	Pf growth 48h	FBPA Giardia inh	NS1 function inh	Pf growth 96h	Shiga inhibitor	CHX counter
Cc1ccc(O)c2ncccc12	-19.5%	/	/	?	/	/
N#C/C(=C\c1ccccc1C(F)(F)F)C(=O)Nc1ccccc1	-20.4%	3.2%	-1.9%	25.4%	-2.7	16.8*
CNc1ccc(Br)cc(C(=O)/C=C/c2ccc(Cl)cc2Cl)c1=O	?	?	3.1%	?	-4.1	2.1
Cc1ccccc1NC(=O)c1ccc(S(=O)(=O)C(F)F)cc1	19.8%	-5.1%	8.0%	24.6%	-3.5	18.4*
COc1ccccc1-c1nc(C#N)c(NCCCn2ccnc2)o1	-17.0%	0.2%	1.0%	-19.8%	-7.8	-2.4
O=C(c1ccc2c3c(cccc13)CC2)C1CCCN(Cc2ccccn2)C1 (stereo unspecified)	2.33µM*	-2.0%	-2.8%	-6.4%	-16.2	-2.3
NC(=O)C1CCN(c2nc(C3CC3)nc3c2nnn3Cc2ccccc2)CC1	13.1µM*	5.2%	7.0%	?	-11.4	-1.2
CC(C)CC(=O)Nc1nc2ccc(S(=O)(=O)N3CCOCC3)cc2s1	?	5.4%	-0.5%	?	-32.8	-6.1
Cc1ccccc1C(=O)Nc1nnc(-c2ccc(C(C)(C)C)cc2)s1	22.0%	-0.6%	11.6%	i	-8.8	15.7*
O=C1NC2=C(C(=O)CCC2)C(c2cccc([N+](=O)[O-])c2)N1 (stereo unspecified)	-6.0%	7.3%	-3.4%	?	-6.6	-3.4
O=c1c(F)cn(C2CCCO2)c(=O)n1Cc1c(Cl)cccc1Cl (stereo unspecified)	/	3.9%	-0.4%	13.1µM*	14.7	-2.5
NC(=O)c1ccc(NCC2COc3ccccc3O2)c([N+](=O)[O-])c1 (stereo unspecified)	57.1%	3.5%	-2.4%	36.2%	28.6	33.2*
O=C1O/C(=C/c2ccccc2)N=C1c1ccccc1	10.9%	3.0%	-0.1%	-7.0%	11.0	-1.2
Cc1csc(NC(=O)c2ccc[nH]c2=O)n1	112.1%	-11.8%	12.0%	190.1%	/	35.6*
COc1ccc(NC(=O)C2=CN3CCS(=O)(=O)N=C3C=C2)c(OC)c1	-7.1%	/	/	5.4%	/	/
CC(C)[C@@H](CC(=O)N[C@@H]1CCCC[C@H]1C(=O)N[C@H](CC(=O)N[C@@H](CCC(=O)O)CC(=O)O)Cc1c[nH]c2ccccc12)NC(=O)C[C@H](CO)NC(=O)[C@@H]1CNCC[C@H]1N	/	-20.8%	/	/	/	/
Cc1cccc(C(=O)Nc2nnc(COc3ccccc3)s2)c1	13.4%	5.3%	-2.9%	10.9%	-8.8	-2.9
Cc1cc(C(=O)N/N=C/c2ccc(OCc3ccccc3)cc2)c(C)o1	?	-8.1%	-6.6%	7.4%	55.9	21.7*
CC1(C)CC(=O)C=C(Nc2ccc([N+](=O)[O-])cc2)C1	4.4%	1.0%	16.5%	-3.2%	-6.0	-2.7
O=C1OC(c2ccc(Cl)cc2)/C(=C(/O)c2ccccc2)C1=O (stereo unspecified)	29.2%	8.4%	15.3%	101.7%	65.4*	37.1*
COc1cc(/C=C/c2noc(-c3ccccc3O)n2)cc(OC)c1OC	73.6%	1.0%	-5.4%	96.0%	25.8	18.1
O=C(CCCCC(=O)NCc1cccs1)NCc1cccs1	7.5%	6.1%	4.2%	?	-0.7	-0.8
CCc1ccc(NC(=O)C2CCCN2c2nn3c(=O)cc(C)nc3s2)cc1 (stereo unspecified)	-3.0%	-5.6%	22.8%	13.1µM*	-5.2	-2.4
Cc1ccc(-c2cccc(CN3CCN(C4CCN(C(C)C)CC4)C(CCO)C3)c2)o1 (stereo unspecified)	10.4µM*	0.6%	-1.6%	34.7%	-3.6	-2.9
c1ccc2c(c1)oc1c(Nc3ccc4c(c3)OCCO4)ncnc12	230.9%	-18.7%	-31.1%	31.6%	68.9*	53.8*
SMILES	Pf growth 48h	FBPA Giardia inh	NS1 function inh	Pf growth 96h	Shiga inhibitor	CHX counter
O=Nc1ccc(O)c2ncccc12	1.47µM*	?	3.5%	3.29µM*	44.2*	55.7*
CC(OC(=O)c1cccc(S(=O)(=O)N(C)C)c1)C(=O)NCc1ccc2c(c1)OCO2 (stereo unspecified)	-13.0%	/	/	-2.6%	/	/
COc1ccc(NC(=O)Cn2c(=O)oc3cc(S(=O)(=O)N4CCCC4)ccc32)c(OC)c1	3.3%	-3.2%	-9.3%	6.57µM*	4.6	-2.2
O=c1c(-c2ccc(F)cc2)nc2cnc(Nc3ccccc3)nc2n1C[C@H]1CCCO1	/	5.3%	/	/	/	/
O=C(c1cnsn1)N1CCC(CO)(Cc2cccc(F)c2)CC1	32.6%	3.3%	-4.9%	?	67.2*	53.8*
Cc1c(Cl)cnc(NC(=O)CSc2n[nH]c(N)n2)c1Cl	1.9%	/	/	-11.1%	/	/
CO[C@H]1COC(=O)C/C=C\[C@H](C)[C@@H](NS(=O)(=O)c2ccc(C)cc2)COC(=O)C/C=C\[C@@H]1C	/	-0.3%[12.9 µM]	/	/	/	/
COc1ccc(C(=O)/C=C2/Sc3cc4c(cc3N2C)OCO4)cc1	27.8%	5.1%	5.6%	2.08µM*	-10.8	0.5
N#Cc1nc(-c2ccc(OCc3ccccc3)cc2)oc1NCCN1CCOCC1	-10.1%	-5.9%	/	-23.1%	-2.0	-3.4
COc1ccc(NS(=O)(=O)NC(=O)c2cn(C)c3ccccc23)cc1	26.3%	-1.6%	-12.9%	11.5%	10.9	9.2
Cc1ccc(NC(=O)C2(S(=O)(=O)c3ccc(C)cc3)CC2)cc1	8.0%	5.5%	-8.2%	/	-2.6	10.6
Cc1cccc(-c2nc3c(c(SCC(=O)N4CCOCC4)n2)Cc2c(CO)cnc(C)c2O3)c1	5.86µM*	/	18.5%	58.9%	22.1	5.4
COc1ccc(C)cc1N=Nc1ccc(O)c2ncccc12	2.62µM*	-2.5%	/	?	33.3	-1.7
O=S(=O)(Cc1ccc(Cl)cc1)Nc1ccc2c(c1)OCO2	7.3%	-0.8%	-15.0%	/	-8.8	1.0
CNC(=O)Oc1ccc2c(c1)[C@]1(C)CCN(C)[C@@H]1N2C	8.28µM*	?	-18.8%	3.7µM*	-14.4	-2.4
O=C(Nc1cc(C(F)(F)F)ccc1N1CCOCC1)c1ccc(Cl)nc1	9.28µM*	-0.2%	7.4%	/	-18.2	-2.2
NCC(=O)c1ccccc1	/	-4.2%	/	/	/	/
CCc1ccc(OC(=O)/C=C/c2ccco2)cc1	1.2%	5.8%	5.6%	?	30.1*	32.5*
OCc1cn(-c2ccccc2)nc1-c1ccc(Br)cc1	83.3%	-1.5%	-30.4%	?	33.3*	31.9*
Cc1cc(SCc2ccccc2Cl)nc(=O)[nH]1	14.8%	/	13.7%	-21.7%	-20.3	1.7
OCC[C@H]1C[C@@H](O)[C@H](O)[C@@]2(Cc3ccccc3CO2)O1	5.1%	/	/	68.0%	/	/
CCOC(=O)c1ccccc1NC(=O)N1CCn2c(C)ccc2C1CC (stereo unspecified)	0.0%	?	-11.3%	/	-12.4	-2.8
COc1ccc2c(C)cc(N3CCN(c4ccc(F)cc4)CC3)nc2c1	?	0.0%	-4.2%	/	-5.4	-3.0
